Drawing on PubChem BioAssay (EPA / NIEHS), this text covers outcome and AC50 for seven compounds.

What is called AC50 is the concentration at which the activity in the assay is half-maximal.

Active and inactive are the calls of the source. How the source made its calls: active means hit-call score of the fitted dose curve at least 0.9, where 1 is the maximum; inactive means score below 0.9.

Assay [1] can be described thus: ATG_GLI_CIS: Attagene CIS-FACTORIAL HepG2 Assay for human Zinc Finger Protein GLI1 (AID 2282945). To be noted: HepG2, Attagene cis-factorial reporter mRNA, GLI element; actives raise or lower the signal. The procedure, abridged: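 Bidirectional curve fits relative to DMSO, using reporter mRNA levels from RT-PCR plus capillary electrophoresis. Cells were HepG2 transiently carrying cis-regulated reporter constructs, harvested 24 h after dosing.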

The nature of assay [2]: ATG_GRE_CIS: Attagene CIS-FACTORIAL HepG2 Assay for human Glucocorticoid Response Elements (GRE) (AID 2282947). To be noted: HepG2 GRE cis-reporter, Attagene multiplex mRNA; actives raise or lower the signal. The procedure, abridged: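 Assay uses human hepatoma HepG2 cells transfected with cis-promoter reporter units, exposed 24 h. mRNA from reporters detected by RT-PCR plus capillary electrophoresis; DMSO serves as negative control and baseline.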

A short description of assay [3]: ATG_ISRE_CIS: Attagene CIS-FACTORIAL HepG2 Assay for human Interferon Regulatory Factor 1 (IRF1) binding to an Interferon-Stimulated Response Element (ISRE) (AID 2282948). To be noted: HepG2 ISRE cis-reporter (Attagene), mRNA transcription readout; actives raise or lower the signal. The gist of the method:
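Transfected HepG2 (multiple reporter transcription units, cis elements) dosed 24 h. RNA → oligo(dT) RT → PCR → 6-FAM primer extension → HpaI → CE. DMSO = negative control/baseline.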

Assay [4] in a line: ATG_M_32_CIS: Attagene CIS-FACTORIAL HepG2 Assay for M32 Transcription Factor (Internal Marker) (AID 2282949).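 Further: background control marker of the multiplexed CIS panel rather than a real target.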 As to conditions: HepG2 Attagene cis-factorial M32 reporter, mRNA; actives raise or lower the signal. The gist of the method:
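Internal background marker read-out: RT-PCR/capillary electrophoresis fluorescence of reporter transcripts from transiently transfected HepG2 cells after 24 h chemical exposure. Activity fitted bidirectionally relative to DMSO negative control.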

The nature of assay [5]: ATG_M_06_CIS: Attagene CIS-FACTORIAL HepG2 Assay for M06 Transcription Factor (Internal Marker) (AID 2282950). To be noted: HepG2 Attagene CIS-FACTORIAL M06 internal marker reporter; actives raise or lower the signal. The procedure, abridged:
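Measured 24 h post-dosing in transiently transfected HepG2 cells, this internal-marker endpoint reports reporter mRNA via RT-PCR with fluorescent primer extension and capillary electrophoresis. DMSO served as negative control and baseline for bidirectional fitting.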

Assay [6] concerns the target Hypoxia-inducible factor 1-alpha (Homo sapiens) (UniProt Q16665). Briefly: ATG_HIF1a_CIS: Attagene CIS-FACTORIAL HepG2 Assay for human Hypoxia Inducible Factor 1 (HIF1A) (AID 2282951). To be noted: HepG2 Attagene cis-factorial HIF1a reporter transcription; actives raise or lower the signal. The procedure, abridged:
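Transient MRTU transfection of human HepG2 liver cells, 24 h compound treatment, then total RNA isolation, oligo(dT) reverse transcription, PCR amplification, fluorescent labelling and capillary electrophoresis of reporter fragments. Gain or loss relative to DMSO.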

The target of assay [7] is Hepatocyte nuclear factor 6 (Homo sapiens) (UniProt Q9UBC0). Briefly: ATG_HNF6_CIS: Attagene CIS-FACTORIAL HepG2 Assay for human Hepatocyte Nuclear Factor 6 (HNF6) (AID 2282952). To be noted: HepG2 Attagene cis-factorial HNF6 reporter transcription; actives raise or lower the signal. The procedure, abridged:
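Transiently transfected HepG2 cells expressing cis-regulated reporter transcription units were exposed to chemical for 24 h in a 24-well format. Reporter transcript abundance was determined by fluorescence capillary electrophoresis.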

The target in assay [8] is Heat shock factor protein 1 (Homo sapiens) (UniProt Q00613). Briefly: ATG_HSE_CIS: Attagene CIS-FACTORIAL HepG2 Assay for human Heat Shock Transcription Factor 1 (HSE) (AID 2282953). To be noted: HepG2 HSE cis-reporter, Attagene RNA transcription; actives raise or lower the signal. The gist of the method:
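Reporter mRNA induction in HepG2 is measured 24 h after dosing, using transiently transfected multiplexed cis-regulated reporter units. Signal comes from capillary electrophoresis of labelled RT-PCR products, with DMSO as negative control.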

Assay [9] is described as follows: ATG_MRE_CIS: Attagene CIS-FACTORIAL HepG2 Assay for human Metal Responsive Element (MRE) (AID 2282954). As to conditions: HepG2 MRE cis-reporter transcription, Attagene multiplex; actives raise or lower the signal. The gist of the method: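 After a 24 h chemical exposure, transiently transfected HepG2 cells yield RNA whose reporter sequences are amplified, FAM-labelled and sized by capillary electrophoresis. Curves are fitted bidirectionally relative to DMSO.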

The nature of assay [10]: ATG_PBREM_CIS: Attagene CIS-FACTORIAL HepG2 Assay for human Phenobarbital-responsive Enhancer Module (PBREM) (AID 2282955). As to conditions: HepG2 PBREM cis-reporter, Attagene multiplexed transcription; actives raise or lower the signal. The gist of the method: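 Endogenous transcription factors in human liver HepG2 cells drive a PBREM cis-element reporter, whose transcript level after 24 h treatment is quantified by RT-PCR with capillary electrophoresis; activity fitted in both directions against DMSO.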

Assay [11] addresses Paired box protein Pax-6 (Homo sapiens) (UniProt P26367). Kind of assay: ATG_Pax6_CIS: Attagene CIS-FACTORIAL HepG2 Assay for human Paired Box 6 (PAX6) (AID 2282956). As to conditions: HepG2 CIS-FACTORIAL PAX6 reporter transcription, RNA readout; actives raise or lower the signal. The gist of the method: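 Transient MRTU transfection of HepG2 → compound exposure 24 h → TriZol RNA, oligo(dT) RT → PCR, 6-FAM primer extension, HpaI cut → capillary electrophoresis; activity fitted both directions against DMSO.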

Assay [12] in a line: ATG_PXRE_CIS: Attagene CIS-FACTORIAL HepG2 Assay for human Pregnane X Receptor Element (PXRE) (AID 2282957). As to conditions: HepG2 Attagene CIS-FACTORIAL PXRE reporter, mRNA; actives raise or lower the signal. The gist of the method: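 Cis-element reporter mRNA in human hepatoma HepG2 cells is measured 24 h post-dosing by RT-PCR, primer-extension labeling and capillary electrophoresis; gain or loss of signal is fitted relative to DMSO.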

The nature of assay [13]: ATG_PPRE_CIS: Attagene CIS-FACTORIAL HepG2 Assay for human Peroxisome Proliferator-activated Response Element (PPRE) (AID 2282958). As to conditions: HepG2 PPRE cis-element reporter, Attagene transcription factor profiling; actives raise or lower the signal. The procedure, abridged:
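HepG2, transient MRTU transfection (cis promoter elements, endogenous TFs). 24 h dosing. RNA → oligo(dT) RT → PCR → 6-FAM primer extension → HpaI digest → CE. Bidirectional fit vs DMSO.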

The nature of assay [14]: ATG_RORE_CIS: Attagene CIS-FACTORIAL HepG2 Assay for human RAR-related Orphan Receptor Element (RORE) (AID 2282959). To be noted: HepG2 Attagene cis-factorial RORE reporter, mRNA; actives raise or lower the signal. The procedure, abridged:
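Transient MRTU transfection of human HepG2 liver cells (FuGene 6); 24 h compound exposure; TriZol RNA, oligo(dT) RT, PCR, FAM labeling, HpaI cut, CE fragment analysis. DMSO = negative control/baseline.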

The nature of assay [15]: ATG_Sox_CIS: Attagene CIS-FACTORIAL HepG2 Assay for human SRY-box transcription factor (SOX) (AID 2282960). As to conditions: HepG2 Attagene cis-factorial SOX reporter, mRNA; actives raise or lower the signal. The procedure, abridged: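 Endogenous factor activity in human liver HepG2 cells carrying transfected cis-regulated reporter units. RNA taken 24 h post-dose, reverse-transcribed, PCR-amplified and sized by capillary electrophoresis. Gain or loss of signal fitted relative to DMSO.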

Assay [16] addresses Transcription factor Sp1 (Homo sapiens) (UniProt P08047). Briefly: ATG_Sp1_CIS: Attagene CIS-FACTORIAL HepG2 Assay for human Specificity Protein 1 (Sp1) (AID 2282961). To be noted: HepG2 Sp1 cis-reporter transcription, actives raise or lower the signal. The gist of the method:
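Transient MRTU-transfected HepG2, 24 h compound exposure. Total RNA → oligo(dT) RT → PCR of reporter → 6-FAM primer extension → HpaI digest → CE. Endpoint fitted both directions vs DMSO.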

Assay [17] can be described thus: ATG_SREBP_CIS: Attagene CIS-FACTORIAL HepG2 Assay for human Sterol Regulatory Element Binding (SREBP) (AID 2282962). To be noted: HepG2 Attagene cis-factorial SREBP reporter, mRNA; actives raise or lower the signal. The gist of the method:
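Transfected HepG2 (cis-regulated reporter library, endogenous TFs) → compound 24 h → total RNA → oligo(dT) RT → reporter-specific PCR → FAM primer extension, HpaI cut → CE fluorescence. Fit bidirectional vs DMSO.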

The target of assay [18] is Signal transducer and activator of transcription 3 (Homo sapiens) (UniProt P40763). Kind of assay: ATG_STAT3_CIS: Attagene CIS-FACTORIAL HepG2 Assay for human Signal Transducer and Activator of Transcription 3 (STAT3) (AID 2282963). To be noted: HepG2, Attagene cis-factorial STAT3 reporter transcription; actives raise or lower the signal. The procedure, abridged: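 After a 24 h compound incubation, total RNA from MRTU-transfected HepG2 cells was converted to cDNA and reporter sequences PCR-amplified, labelled and profiled by capillary electrophoresis. Gain and loss of signal were referenced to DMSO.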
Signal transducer and activator of transcription 3 (Homo sapiens), sequence (P40763 whole entry, looked up): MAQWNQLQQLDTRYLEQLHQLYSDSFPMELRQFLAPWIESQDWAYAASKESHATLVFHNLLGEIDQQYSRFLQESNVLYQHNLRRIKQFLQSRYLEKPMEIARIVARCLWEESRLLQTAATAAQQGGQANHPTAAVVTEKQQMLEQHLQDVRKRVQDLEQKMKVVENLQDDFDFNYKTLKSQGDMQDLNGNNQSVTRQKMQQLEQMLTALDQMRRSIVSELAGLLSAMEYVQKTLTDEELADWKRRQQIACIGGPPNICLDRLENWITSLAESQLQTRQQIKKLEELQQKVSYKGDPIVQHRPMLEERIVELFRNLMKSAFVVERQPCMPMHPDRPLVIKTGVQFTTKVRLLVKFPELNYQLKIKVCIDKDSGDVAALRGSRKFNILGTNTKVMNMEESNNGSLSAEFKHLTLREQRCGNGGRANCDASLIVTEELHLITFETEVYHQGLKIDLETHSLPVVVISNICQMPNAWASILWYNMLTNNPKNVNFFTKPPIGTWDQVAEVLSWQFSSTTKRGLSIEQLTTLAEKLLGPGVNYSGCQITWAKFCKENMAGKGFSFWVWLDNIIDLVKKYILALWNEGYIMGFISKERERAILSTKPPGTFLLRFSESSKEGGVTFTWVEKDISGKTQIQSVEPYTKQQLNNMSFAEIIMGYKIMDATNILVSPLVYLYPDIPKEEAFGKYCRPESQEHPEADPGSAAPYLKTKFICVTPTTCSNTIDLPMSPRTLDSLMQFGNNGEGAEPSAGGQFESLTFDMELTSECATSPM

The nature of assay [19]: ATG_TA_CIS: Attagene CIS-FACTORIAL HepG2 Assay for human TA Basal Promoter (AID 2282964). To be noted: HepG2 Attagene CIS-factorial TA basal promoter reporter; actives raise or lower the signal. The procedure, abridged: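 Cis-factorial format in HepG2: reporters report endogenous factors, not chimeric Gal4 fusions. After 24 h treatment, reporter transcripts were measured by RT-PCR-capillary electrophoresis fluorescence, analysed bidirectionally versus DMSO.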

The target in assay [20] is Bile acid receptor (Homo sapiens) (UniProt Q96RI1). Briefly: ATG_IR1_CIS: Attagene CIS-FACTORIAL HepG2 Assay for human Nuclear Receptor Subfamily 1 Group H Member 4 (NR1H4), IR1 submotif (AID 2282946). To be noted: IR1 reporter transcription, actives raise or lower the signal. The procedure, abridged: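 Cells (human HepG2) carry transiently transfected cis-promoter reporter transcription units. Compounds are incubated 24 h, total RNA is reverse-transcribed and amplified, and labelled fragments are resolved by capillary electrophoresis. Curves use DMSO as baseline.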
Bile acid receptor (Homo sapiens), sequence (Q96RI1 whole entry, looked up, the tested form may be a part): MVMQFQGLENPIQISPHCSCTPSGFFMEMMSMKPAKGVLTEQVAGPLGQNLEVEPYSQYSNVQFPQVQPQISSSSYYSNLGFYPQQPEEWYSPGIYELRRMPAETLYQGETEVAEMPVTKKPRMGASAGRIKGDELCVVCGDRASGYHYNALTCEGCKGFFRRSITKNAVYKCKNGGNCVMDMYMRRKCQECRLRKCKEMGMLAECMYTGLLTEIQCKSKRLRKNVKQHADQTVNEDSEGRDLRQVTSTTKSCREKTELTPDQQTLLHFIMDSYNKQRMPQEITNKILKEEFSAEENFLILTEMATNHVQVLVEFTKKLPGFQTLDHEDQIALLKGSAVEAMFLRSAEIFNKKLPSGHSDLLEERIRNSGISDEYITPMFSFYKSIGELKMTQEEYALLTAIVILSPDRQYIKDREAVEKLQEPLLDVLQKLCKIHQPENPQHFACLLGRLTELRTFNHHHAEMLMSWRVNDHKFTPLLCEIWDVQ

Hepatocyte nuclear factor 6 (Homo sapiens), sequence (Q9UBC0 whole entry, looked up): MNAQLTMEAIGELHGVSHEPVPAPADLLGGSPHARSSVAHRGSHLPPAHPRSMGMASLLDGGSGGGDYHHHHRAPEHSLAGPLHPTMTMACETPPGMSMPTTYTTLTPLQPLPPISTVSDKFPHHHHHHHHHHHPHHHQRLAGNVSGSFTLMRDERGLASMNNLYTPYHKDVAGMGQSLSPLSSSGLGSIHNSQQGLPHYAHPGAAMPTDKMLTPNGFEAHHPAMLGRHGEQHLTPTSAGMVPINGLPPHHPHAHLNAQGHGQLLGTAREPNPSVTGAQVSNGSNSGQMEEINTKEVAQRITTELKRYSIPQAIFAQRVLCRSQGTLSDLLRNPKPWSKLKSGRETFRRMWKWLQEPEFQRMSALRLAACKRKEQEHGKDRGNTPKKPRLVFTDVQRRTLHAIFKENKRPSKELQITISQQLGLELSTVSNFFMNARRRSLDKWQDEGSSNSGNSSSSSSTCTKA
Paired box protein Pax-6 (Homo sapiens), sequence (P26367 whole entry, looked up): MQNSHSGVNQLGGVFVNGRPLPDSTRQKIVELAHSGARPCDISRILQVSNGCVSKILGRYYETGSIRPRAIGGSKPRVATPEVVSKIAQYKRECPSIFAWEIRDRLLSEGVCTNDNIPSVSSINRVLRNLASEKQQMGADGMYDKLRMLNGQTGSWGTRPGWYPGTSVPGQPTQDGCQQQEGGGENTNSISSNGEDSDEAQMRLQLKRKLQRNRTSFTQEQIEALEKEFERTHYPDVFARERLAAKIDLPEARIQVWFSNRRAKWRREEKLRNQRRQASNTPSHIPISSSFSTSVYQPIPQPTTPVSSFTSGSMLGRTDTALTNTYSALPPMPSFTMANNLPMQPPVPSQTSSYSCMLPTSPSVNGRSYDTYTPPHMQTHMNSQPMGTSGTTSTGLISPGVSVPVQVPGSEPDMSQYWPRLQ
Hypoxia-inducible factor 1-alpha (Homo sapiens), sequence (Q16665 whole entry, looked up, the tested form may be a part): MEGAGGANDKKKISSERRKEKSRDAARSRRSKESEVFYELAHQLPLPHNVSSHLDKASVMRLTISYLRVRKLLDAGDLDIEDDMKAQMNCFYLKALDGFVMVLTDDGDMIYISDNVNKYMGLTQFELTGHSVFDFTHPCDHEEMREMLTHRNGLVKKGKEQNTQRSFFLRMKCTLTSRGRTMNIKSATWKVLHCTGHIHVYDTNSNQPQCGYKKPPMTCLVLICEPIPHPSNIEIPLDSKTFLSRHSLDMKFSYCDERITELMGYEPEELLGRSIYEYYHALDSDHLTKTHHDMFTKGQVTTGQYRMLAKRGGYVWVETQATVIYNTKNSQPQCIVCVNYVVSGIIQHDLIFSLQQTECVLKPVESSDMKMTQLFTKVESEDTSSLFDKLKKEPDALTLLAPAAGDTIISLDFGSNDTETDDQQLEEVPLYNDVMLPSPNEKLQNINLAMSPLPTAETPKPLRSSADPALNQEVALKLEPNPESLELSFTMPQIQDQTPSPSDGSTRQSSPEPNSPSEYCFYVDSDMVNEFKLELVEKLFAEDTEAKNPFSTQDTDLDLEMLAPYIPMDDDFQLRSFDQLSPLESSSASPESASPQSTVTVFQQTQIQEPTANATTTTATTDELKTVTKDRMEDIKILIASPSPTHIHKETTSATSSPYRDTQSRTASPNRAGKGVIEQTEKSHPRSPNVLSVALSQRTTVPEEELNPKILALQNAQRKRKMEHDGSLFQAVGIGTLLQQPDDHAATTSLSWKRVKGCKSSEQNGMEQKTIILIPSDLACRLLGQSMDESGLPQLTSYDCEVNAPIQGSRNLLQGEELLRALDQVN
Heat shock factor protein 1 (Homo sapiens), sequence (Q00613 whole entry, looked up): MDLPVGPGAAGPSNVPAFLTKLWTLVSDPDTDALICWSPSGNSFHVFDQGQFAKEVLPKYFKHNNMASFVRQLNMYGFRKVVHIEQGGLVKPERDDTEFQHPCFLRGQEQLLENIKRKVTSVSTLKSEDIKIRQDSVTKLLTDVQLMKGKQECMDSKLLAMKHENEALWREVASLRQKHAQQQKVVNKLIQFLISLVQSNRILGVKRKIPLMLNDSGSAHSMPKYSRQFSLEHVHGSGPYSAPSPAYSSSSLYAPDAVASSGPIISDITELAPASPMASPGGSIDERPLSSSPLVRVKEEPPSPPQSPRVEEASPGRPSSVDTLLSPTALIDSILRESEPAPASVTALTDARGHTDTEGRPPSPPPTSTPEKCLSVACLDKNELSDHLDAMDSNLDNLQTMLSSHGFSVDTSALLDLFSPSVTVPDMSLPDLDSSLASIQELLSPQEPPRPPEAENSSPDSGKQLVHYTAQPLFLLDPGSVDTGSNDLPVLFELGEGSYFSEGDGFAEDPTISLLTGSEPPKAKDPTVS
Transcription factor Sp1 (Homo sapiens), sequence (P08047 whole entry, looked up): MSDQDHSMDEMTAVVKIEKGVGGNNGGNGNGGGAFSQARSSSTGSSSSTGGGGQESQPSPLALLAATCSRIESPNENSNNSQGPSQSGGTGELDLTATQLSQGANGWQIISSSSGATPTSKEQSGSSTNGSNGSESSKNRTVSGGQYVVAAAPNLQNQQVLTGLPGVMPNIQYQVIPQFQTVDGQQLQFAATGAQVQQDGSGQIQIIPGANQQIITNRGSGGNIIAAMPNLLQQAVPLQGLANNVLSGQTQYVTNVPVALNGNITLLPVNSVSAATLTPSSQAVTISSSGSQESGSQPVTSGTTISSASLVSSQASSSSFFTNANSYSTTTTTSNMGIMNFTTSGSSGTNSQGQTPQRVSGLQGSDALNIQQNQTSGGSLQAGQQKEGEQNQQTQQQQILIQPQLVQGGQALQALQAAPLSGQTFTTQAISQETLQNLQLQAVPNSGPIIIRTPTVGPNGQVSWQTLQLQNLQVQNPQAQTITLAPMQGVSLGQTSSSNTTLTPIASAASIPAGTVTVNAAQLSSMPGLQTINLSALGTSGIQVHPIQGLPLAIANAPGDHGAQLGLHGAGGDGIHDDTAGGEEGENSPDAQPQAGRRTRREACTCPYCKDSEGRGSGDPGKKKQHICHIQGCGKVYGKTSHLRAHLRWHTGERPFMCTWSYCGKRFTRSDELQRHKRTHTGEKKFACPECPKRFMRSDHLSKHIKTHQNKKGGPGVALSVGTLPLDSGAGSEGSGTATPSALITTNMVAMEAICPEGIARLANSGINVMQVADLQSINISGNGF

`COCCOC[C@H](CC1(C(=O)NC2CCC(C(=O)O)CC2)CCCC1)C(=O)Oc1ccc2c(c1)CCC2` (stereo partly specified): the outcome in assay [1], in assay [2], in assay [3], in assay [4], in assay [5] and in [6] was inactive. The compound was called inactive in [7], in assay [8], in assay [9], in [10], in [11] and in assay [13]. Moreover, the call in assay [14], in assay [15], in [16], in assay [17], in assay [18] and in assay [19] was inactive. Further, the concentration at half-maximal activity (AC50) in assay [12] is 20.2 µM (active).
As for `Cc1ccc(C)c(O)c1C`, the compound was classed as inactive in assay [1], in assay [2], in assay [3], in assay [4], in assay [5] and in assay [6]. Besides, the outcome in assay [8], in [9], in assay [10], in assay [11], in assay [12] and in [13] was inactive. Further, the compound was classed as inactive in assay [14], in assay [15], in [16], in assay [17], in assay [18] and in assay [19].
Take `Cc1ccc2ncccc2c1`: the compound was classed as inactive in [1], in assay [2], in [3], in assay [4], in assay [5] and in [6]. The outcome in assay [7], in assay [8], in [9], in assay [10], in assay [11] and in assay [13] was inactive. The compound was called inactive in assay [14], in assay [15], in assay [16], in assay [17], in [18] and in assay [19].
As for `CCCCOC(=O)CCCCCCCCC(=O)OCCCC`, the result in [1], in assay [2], in assay [3], in [4], in assay [5] and in assay [6] was inactive. The compound was called inactive in [7], in assay [8], in assay [9], in assay [10], in assay [11] and in assay [12]. Further, the result in assay [14], in [15], in [16], in [17], in [18] and in assay [19] was inactive.
In the case of `O=C(N[C@@H](Cc1ccccc1)[C@@H](O)C(=O)N1C[C@@H](O)[C@@H](O)C1)c1cc2cc(Cl)ccc2[nH]1`, the outcome in assay [1], in assay [2], in assay [3], in assay [4], in assay [5] and in assay [6] was inactive. Moreover, the result in assay [7], in assay [8], in assay [11], in assay [12], in assay [13] and in assay [14] was inactive. Further, the compound was called inactive in assay [15], in assay [16], in [17] and in assay [18]. The AC50 in [9] was 100 µM (active); in [19], 128 µM (active).
Take `Nc1ccccc1N`: the call in [1], in [2], in assay [3], in assay [4], in assay [5] and in [7] was inactive. The call in [8], in [10], in assay [15], in assay [17] and in [18] was inactive. The AC50 in assay [6] is 41.3 µM (active); in assay [9], 38.2 µM (active); in assay [11], 23 µM (active); in assay [13] it was 15.7 µM (active); in [14], 28.5 µM (active); in assay [16], 25.9 µM (active). Also, the half-maximal activity concentration (AC50) in assay [19] was 50.8 µM (active).
With `Nc1ccc(S(=O)(=O)c2ccc(N)cc2)cc1`, the compound was called inactive in [1], in assay [20], in assay [3], in [4], in assay [5] and in [7]. Further, the compound was called inactive in assay [8], in [9], in assay [11], in assay [12], in [13] and in [14]. The call in assay [15], in assay [16], in assay [17], in assay [18] and in [19] was inactive.
